Bioassay records: PubChem, several laboratories
VCAM1 TNFa inh: inhibitors of TNFa-induced VCAM1 expression, primary screen, imaging, HUVEC, TNFa stimulus, immunofluorescence. HUVEC TNFa-induced VCAM-1 immunofluorescence, high-content imaging. inhibition, % at 2 µM. actives 0.48% (n = 95,000). AID 802, 2007;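 active = inhibition above the batch mean plus 3 SD, with images confirmed as a hit by eye, cut at about 37% in these data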;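 also: 0% = TNF-stimulated DMSO wells and 100% = unstimulated control wells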
sdo1 growth: growth rescue of sdo1-depleted yeast, primary screen, S. cerevisiae, bone marrow failure model | S. cerevisiae sdo1-depleted JHY4D growth rescue, OD600 30 h; active compounds read high; pdr5 snq2 efflux-pump mutant strain | z-score at 10 µM | actives 0.21% (n = 140,000) | AID 817, 2007;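 active = z-score above 3 at both the 24 hr and the 30 hr optical density reads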;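 also: z-score against mean and SD of all compound wells on the same plate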
Phagocyt inh: inhibitors of macrophage phagocytosis, primary screen, imaging, J774A.1 cells, IgG beads; J774A.1 macrophage IgG-bead phagocytosis; inhibition, % at 5 µM; actives 0.07% (n = 110,000);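 active = inhibition above the mean of the plate negative controls plus 5 SD, cut at about 13% in these data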;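 also: phagocytic index as fraction of beads internalized from green versus red external bead signal; plate controls were DMSO negative control for no effect and cytochalasin-D positive control for full effect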
F-actin modifier: modifiers of F-actin cytoskeleton organization, primary screen, imaging, HUVEC, phalloidin staining, high-content imaging; HUVEC TNFa F-actin phalloidin imaging; inhibition, % at 2 µM; actives 0.18% (n = 91,000); AID 836, 2007;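 active = inhibition above the batch mean plus 3 SD and confirmed as a hit by visual image inspection, cut at about 30% in these data, passing the limit was not always enough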
HUVEC tox TNFa: cytotoxicity in TNFa-stimulated HUVEC, primary screen, cytotoxicity control for VCAM1 expression modulator project, imaging, Hoechst nuclei count; HUVEC TNFalpha-stimulated, Hoechst cell count; cell count reduction, % at 2 µM; actives 0.17% (n = 93,000); AID 848, 2007;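 active = cell count reduction exceeding the screen mean by over 5 SD, scaled to untreated wells per plate, cut at about 78% in these data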;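 also: cells counted after 24 h of TNF alpha exposure following the 1 h pretreatment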
E-sel TNF inh: E-selectin induction blockers in HUVEC – imaging, immunofluorescence, high content, primary screen; HUVEC TNFa-induced E-selectin immunofluorescence; inhibition, % at 2 µM; actives 0.71% (n = 120,000);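 active = inhibition above the batch mean plus 3 SD, and confirmed as a hit on visual image review, cut at about 43% in these data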;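 also: 0% = TNF-stimulated DMSO wells and 100% = unstimulated control wells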
Active calls of the source: *; [ ] = another dose, or the depositor's remark. Only some compounds are listed: those with a hit (about 1.2% of all), similar ones and a draw of the others.

How did O=C(Nc1cccc(-c2cn3ccccc3n2)c1)c1cccc(Cl)c1 do in these assays?
VCAM1 TNFa inh: -2; sdo1 growth: -1.8; Phagocyt inh: 0; F-actin modifier: 26; HUVEC tox TNFa: -25; E-sel TNF inh: 57*

How did O=S(=O)(Nc1cc2nc3ccccc3nc2n1Cc1ccccc1)c1ccc(Cl)cc1 do in these assays?
sdo1 growth: -0.24; Phagocyt inh: -4

How did CCOC(=O)Cc1csc(NC(=O)COc2ccc(N(C)S(=O)(=O)c3ccc(C)cc3)cc2)n1 do in these assays?
VCAM1 TNFa inh: 91*; sdo1 growth: -0.37; Phagocyt inh: 1; F-actin modifier: -5; HUVEC tox TNFa: 76; E-sel TNF inh: 5

What do the screens show for `CC(=O)Cn1c(N2CCC(Cc3ccccc3)CC2)nc2c1c(=O)[nH]c(=O)n2C`?
VCAM1 TNFa inh: 3; sdo1 growth: -0.28; Phagocyt inh: 0; F-actin modifier: 31*; HUVEC tox TNFa: 17

How did Cn1c(SCC(=O)NC2CCCCC2)nnc1-c1cccc(N)c1 do in these assays?
VCAM1 TNFa inh: 54*; sdo1 growth: 0.39; F-actin modifier: -11; HUVEC tox TNFa: 2; E-sel TNF inh: 3

Results for CCCc1nnc(NC(=O)COC(=O)c2cc(C)nc3ccccc23)s1 ?
VCAM1 TNFa inh: 4; sdo1 growth: -0.27; Phagocyt inh: -2; F-actin modifier: 27; HUVEC tox TNFa: -6; E-sel TNF inh: -37

How did CN1/C(=C\C(=O)c2cccnc2)C(C)(C)c2ccccc21 do in these assays?
sdo1 growth: -0.09; Phagocyt inh: -4

What do the screens show for `O=C(Nc1ccc(Cl)c(Cl)c1)Nc1nnc(CSc2ccccc2)s1`?
sdo1 growth: 0.94; Phagocyt inh: -8; E-sel TNF inh: -24

What do the screens show for `CCOC(=O)N1CCC(N2CCN(S(=O)(=O)c3ccc(NC(C)=O)cc3)CC2)CC1`?
VCAM1 TNFa inh: 15; sdo1 growth: 0.1; Phagocyt inh: 0; F-actin modifier: -11; HUVEC tox TNFa: -10; E-sel TNF inh: 100*

How did Cc1nc(SCC(=O)CC(=O)OC(C)C)c(C#N)c(C)c1C do in these assays?
VCAM1 TNFa inh: 17; sdo1 growth: -1.4; F-actin modifier: -10; HUVEC tox TNFa: -2; E-sel TNF inh: -28

Results for Cc1ccccc1OCCCC(=O)Nc1nccs1 ?
VCAM1 TNFa inh: -3; sdo1 growth: -0.34; Phagocyt inh: -1; F-actin modifier: -22; HUVEC tox TNFa: 4; E-sel TNF inh: 12

Results for Cc1cc(C(F)(F)F)n(-c2ccc(N)cc2)n1 ?
E-sel TNF inh: 34

How did Cc1noc(C)c1S(=O)(=O)N1CCN(C(c2ccccc2)c2ccc(Cl)cc2)CC1 (centres undefined) do in these assays?
VCAM1 TNFa inh: -16; sdo1 growth: -0.56; Phagocyt inh: 0; F-actin modifier: 27; HUVEC tox TNFa: 86*

What do the screens show for `Cc1ccc2oc(Nc3nc(-c4ccccc4)cc(=O)[nH]3)nc2c1`?
E-sel TNF inh: 100*

Results for CCOC(=O)c1ccc(NC(=O)Nc2ccc3c(c2)OCCO3)cc1 ?
VCAM1 TNFa inh: -8; sdo1 growth: 0.4; F-actin modifier: 28; HUVEC tox TNFa: -25; E-sel TNF inh: -14

What do the screens show for `CCOC(=O)c1cnn(-c2ccc(F)cc2)c1N`?
E-sel TNF inh: 15

Results for COc1cccc(-c2noc(CCCC(=O)Nc3ccc(C(N)=O)cc3)n2)c1 ?
E-sel TNF inh: 12

What do the screens show for `CCc1ccc(NC(=O)CCn2c(=O)oc3ccccc32)cc1`?
sdo1 growth: 0.34; Phagocyt inh: -4; HUVEC tox TNFa: 100*

How did CCN1C(=O)c2cccc3c(S(=O)(=O)NCc4ccccn4)ccc1c23 do in these assays?
VCAM1 TNFa inh: -5; sdo1 growth: 0.31; Phagocyt inh: 4; F-actin modifier: 31*; HUVEC tox TNFa: -14; E-sel TNF inh: 14

Results for Cc1ccc2nc(-c3ccc(Br)o3)oc(=O)c2c1 ?
VCAM1 TNFa inh: 4; sdo1 growth: -0.23; Phagocyt inh: -3; F-actin modifier: 14; HUVEC tox TNFa: -23; E-sel TNF inh: -21

What do the screens show for `C=C(C)c1cccc(C(C)(C)NC(=O)N2CCCCC2CC)c1` (centres undefined)?
VCAM1 TNFa inh: -28; sdo1 growth: 0.71; Phagocyt inh: -1; F-actin modifier: 2; HUVEC tox TNFa: 2; E-sel TNF inh: 57*

Results for CCOc1ccc(C(=O)C(c2ccccc2)N2CCOCC2)cc1 (centres undefined) ?
VCAM1 TNFa inh: 76*; sdo1 growth: -0.12; Phagocyt inh: 0; F-actin modifier: -19; HUVEC tox TNFa: 66

What do the screens show for `Cn1c(NCc2ccccc2)nc2c1c(=O)n(Cc1ccc(Br)cc1)c(=O)n2C`?
VCAM1 TNFa inh: 14; sdo1 growth: -2; Phagocyt inh: 0; F-actin modifier: 4; HUVEC tox TNFa: -8

What do the screens show for `O=C(NCc1cccs1)C(=O)c1cn(CC(=O)N2CCCC2)c2ccccc12`?
E-sel TNF inh: -11

How did COc1ccc(Br)cc1CN(C)CC(=O)Nc1cc(Cl)ccc1Cl do in these assays?
sdo1 growth: 0.21; Phagocyt inh: -7; E-sel TNF inh: 89*

Results for Cc1ccc(NC(=O)c2ccccc2)cc1 ?
VCAM1 TNFa inh: -16; sdo1 growth: -0.03; F-actin modifier: 18; HUVEC tox TNFa: -1; E-sel TNF inh: 14

What do the screens show for `CC(C)(C)NC(=O)CSc1nsc(SCC(=O)NC(C)(C)C)c1C#N`?
VCAM1 TNFa inh: 72*; sdo1 growth: -0.36; Phagocyt inh: 0; F-actin modifier: 6; HUVEC tox TNFa: 55

How did CCNc1nc(Oc2ccc(C(=O)OC)cc2)nc(N(C)C)n1 do in these assays?
VCAM1 TNFa inh: 8; sdo1 growth: -0.76; F-actin modifier: -38; HUVEC tox TNFa: 79*; E-sel TNF inh: 3

How did COCc1nc2ccccc2n1CCCOc1ccccc1 do in these assays?
VCAM1 TNFa inh: -62; sdo1 growth: -0.82; Phagocyt inh: 2; F-actin modifier: 9; HUVEC tox TNFa: -15; E-sel TNF inh: -2

What do the screens show for `Cc1nnc(SCC(=O)Nc2c(C)n(C)n(-c3ccccc3)c2=O)n1Cc1ccccc1`?
E-sel TNF inh: -7

Results for CC(=O)c1nnn(-c2nc(N)nc(N(c3ccccc3)c3ccccc3)n2)c1C ?
VCAM1 TNFa inh: 4; sdo1 growth: -0.07; F-actin modifier: 60; HUVEC tox TNFa: -13; E-sel TNF inh: 61*

What do the screens show for `NC(=O)c1ccc(-c2ccc(Br)cc2)o1`?
VCAM1 TNFa inh: -8; sdo1 growth: 0.58; Phagocyt inh: 0; F-actin modifier: -3; HUVEC tox TNFa: -10; E-sel TNF inh: 43*

Results for CN(CC(O)COc1c(F)cc(Br)cc1F)C1CCCCC1 (centres undefined) ?
sdo1 growth: 0.44; Phagocyt inh: -10

How did CC1(C)C(=O)OC(c2cccn2-c2cccc([N+](=O)[O-])c2)C2(CCCCC2)C1=O (centres undefined) do in these assays?
sdo1 growth: -0.82; Phagocyt inh: -6; E-sel TNF inh: -58
